Among all 370,000 compounds or so, about 4,700 (1.3%) were called active. The entries come from a sample that favours actives as a whole. Values without a mark were called inactive.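 The calls were made as follows: active = inhibition above the plate cutoff, the mean of all test compounds on that plate plus 3 SD (cut at about 35% in these data); inactive = the rest.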
Experiment: binders of r(CAG) RNA repeats, primary screen, biochemical, fluorescence (AID 651821);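 also: 0% = DMSO alone and 100% = 100 µM mitoxantrone as full dye displacement; higher means more dye released from RNA so lower well fluorescence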
Conditions: r(CAG) RNA repeat, TO-PRO-1 dye displacement fluorescence; at 3 µM; active compounds read high

In order of rising inhibition:
1. CCOC(=O)c1c(NC(=O)CN2C(=O)NC3(CCC(C)CC3)C2=O)sc(C)c1CC (stereo not drawn)  -14%
2. Cc1ccc2nc(SCC(=O)N3CC(C)OC(C)C3)nc(=O)n2c1 (stereo not drawn)  -10.3%
3. COc1ccccc1CCNC(=O)C1CCN(C(=O)/C=C/c2ccccc2)CC1  -7.33%
4. CCOc1ccc(C(=O)Nc2cccc(SC)c2)cc1  -4.59%
5. COc1cc(/C=C/C(=O)OCC(=O)NC(=O)NCc2ccccc2)ccc1OCC#N  -3.56%
6. COc1ccc(OC)c(S(=O)(=O)Nc2ccccc2F)c1  -3.01%
7. O=C(O)C(=Cc1ccccc1[N+](=O)[O-])c1ccccc1  -2.74%
8. CC(=O)Nc1ccc(NC(=O)c2ccc3c(c2)C(=O)N(c2ccccc2C)C3=O)cc1  -2.08%
9. CCN(CC(=O)Nc1ccccc1C(F)(F)F)C(=O)C1CCN(C(=O)Nc2ccccc2)CC1  -1.69%
10. COc1cccc(CN(C)CC(=O)Nc2sc3c(c2C#N)CCC3)c1  -1.59%
11. O=C(OCC(=O)N1CCCCC1)c1ccc(OC(F)(F)F)cc1  -1.21%
12. COC(=O)C1CN(CC(C)C)CCS(=O)(=O)N1Cc1ccc(F)cc1 (stereo not drawn)  -0.73%
13. CSc1nc(-c2ccccc2)nc(C(Cl)Cl)n1  -0.59%
14. CC(C)(C)OC(=O)NCc1cc(F)ccc1/C=C/S(=O)(=O)NCCc1ccccc1  -0.33%
15. CCN(CC)C(=O)CC[C@@H]1CC[C@]2(CCCN(S(=O)(=O)C3CCCCC3)C2)O1  -0.19%
16. Cn1c(SCc2nc3ccccc3s2)nnc1-c1ccc2c(c1)OCO2  -0.18%
17. COc1ccc(N2CCN(CCNS(=O)(=O)c3ccc(Cl)s3)CC2)cc1  -0.11%
18. C=CCN(C)CC#Cc1ccccc1  -0.11%
19. CCC(C)n1[nH]c(=O)cc1N (stereo not drawn)  -0.11%
20. O=C(Nc1ccccc1)N1CCN(Cc2nc3ccccc3c(=O)[nH]2)CC1  -0.05%
21. CCC(C(=O)Nc1ncccn1)(C(F)(F)F)C(F)(F)F  -0.05%
22. CN1CCN(S(=O)(=O)c2cccc(C(=O)N3CCc4ccccc43)c2)CC1  0.16%
23. Cc1ccccc1NC(=O)Cn1nnc(-c2ccccc2F)n1  0.27%
24. COc1ccc(N2CCN(CCNS(=O)(=O)c3ccc([N+](=O)[O-])cc3)CC2)cc1  0.28%
25. O=C(C1CCCN1S(=O)(=O)c1ccccc1)N1CCc2ccccc2C1 (stereo not drawn)  0.6%
26. O=C(/C=C/c1cc2c(cc1Br)OCO2)NCc1ccc(Cl)cc1  0.75%
27. Cc1noc(C)c1C(=O)N1CCC1(C)C(=O)NS(=O)(=O)c1ccc(C#N)cc1 (stereo not drawn)  0.97%
28. Cc1ccc(NC(=O)CCNC(=O)c2ccc([N+](=O)[O-])cc2)cc1S(=O)(=O)N1CCOCC1  1.24%
29. CCOC(=O)C1=C(C)NC2=C(C(=O)CC(C)(C)C2)C1c1ccc2c(c1)OCO2 (stereo not drawn)  1.3%
30. CN(C)[C@H]1CCN(c2cccc3c2S(=O)(=O)N2CC[C@H](C2)O3)C1  1.39%
31. COC(=O)c1cc(S(=O)(=O)N2CCN(c3ccccc3C)CC2)cn1C  1.46%
32. COC(=O)[C@]12C[C@H](CC(=O)NCc3ccccc3)C(=O)N(CCC3=CCCCC3)C1=C[C@H](C(C)(C)C)O[C@@H]2C  1.7%
33. CCOC(=O)[C@]12CCCC=C1N(Cc1ccc(OC)cc1)C(=O)[C@@H]2CC(=O)NCc1cccs1  1.72%
34. CN1CCN(S(=O)(=O)c2cccc(C(=O)Nc3cccc(S(N)(=O)=O)c3)c2)CC1  1.84%
35. CC1(C(=O)NS(=O)(=O)c2ccc(C#N)cc2)CCN1C(=O)CC1CCCC1 (stereo not drawn)  1.94%
36. O=C(CCS(=O)(=O)c1ccccc1Cl)Nc1ccc(S(=O)(=O)Nc2ncccn2)cc1  2.17%
37. CC(C)(C)n1nc(C2CC2)c(Br)c1NC(=O)c1ccccc1F  2.68%
38. N#Cc1cccc(C(=O)NCC2CCN(C(=O)C(=O)c3cc4ccccc4o3)CC2)c1  2.89%
39. COc1cc(C(=O)NCC(c2ccco2)N2CCCC2)ccc1OCc1ccccc1 (stereo not drawn)  3.03%
40. CCC(CC)C(=O)Nc1ccc(S(=O)(=O)Nc2nccs2)cc1  3.15%
41. Cc1ccc(N)cc1CN1CCN(c2ncc(Cc3ccccc3)cn2)CC1  3.17%
42. CC1(C)OC(=O)C2=C(CC(CCc3ccccc3)OC2c2ccc(Cl)cc2)O1 (stereo not drawn)  3.44%
43. O=C(CSc1nc2c(c(=O)[nH]1)CCCC2)N1CCCCC1  3.54%
44. COCc1cc(C(C)=O)ccc1OC  3.9%
45. CC(=O)Oc1ccc(C)cc1N1C(=O)c2ccc(C(=O)O)cc2C1=O  4.11%
46. COc1ccc(NS(=O)(=O)c2cc(NC(=O)COc3ccccc3F)ccc2OC)cc1  4.34%
47. CCOC(=O)[C@]12CCCCC/C=C\1N(Cc1ccc(OC)cc1)C(=O)[C@H]2CC(=O)N1CCOCC1  4.38%
48. Cc1cc(=O)[nH]c(SCC(=O)Nc2ccc(Cl)cc2C)n1  4.47%
49. CN1C(=O)c2cc(NS(C)(=O)=O)ccc2OC[C@@H]2O[C@@H](CC(=O)NCc3ccc(-c4ccccc4)cc3)CC[C@H]21  4.86%
50. CCCC[C@H](C(=O)N(CC)c1ccccc1)[C@@H](O)c1ccc2ccccc2c1  4.92%
51. CCc1c(C)sc(NC(=O)c2cccs2)c1C(N)=O  5.17%
52. O=C(Nc1ccc(S(=O)(=O)N2CCOCC2)cc1)c1ccc2ncsc2c1  5.29%
53. Nc1[nH]c(C(=O)c2ccccc2)c(-c2ccc(Cl)cc2Cl)c1C(=O)c1ccccc1  5.66%
54. COc1ccc(/C=C(/NC(=O)c2ccccc2)C(=O)Nc2cccc(C(=O)O)c2)cc1  6.11%
55. O=C(NN=Cc1ccco1)C(=O)Nc1ccc(Cl)c([N+](=O)[O-])c1  6.16%
56. Cc1cc(C(=O)OCC(=O)Nc2nccs2)c2ccccc2n1  6.91%
57. Cc1cc(Br)cn2c(Cc3ccccc3C(F)(F)F)c(-c3ccc(C#N)cc3)nc12  7.42%
58. COc1cc(/C=C/C(=O)O)cc(S(=O)(=O)Nc2ccccc2SC)c1OC  8.56%
59. C[C@@H]1CN([C@H](C)CO)C(=O)CCCn2cc(nn2)CO[C@H]1CN(C)C(=O)Nc1ccc(N2CCCCC2)cc1  9.11%
60. COC(=O)[C@]12C[C@H](CC(=O)NCCCCc3ccccc3)C(=O)N(Cc3ccc4c(c3)OCO4)C1=C[C@H](C(C)(C)C)O[C@@H]2C  9.49%
61. COc1ccc(NS(=O)(=O)c2ccc(C(=O)Nc3c(C)n(C)n(-c4ccccc4)c3=O)cc2)cc1  10.7%
62. COc1ccc(-c2cc(-c3nnc(SCC(=O)Nc4cccc5ccccc45)n3N)[nH]n2)cc1  10.7%
63. Cc1ccnc(NS(=O)(=O)c2ccc(NC(=O)c3ccc(S(=O)(=O)N4CCOCC4)cc3)cc2)n1  12.3%
64. COc1ccc(NC(=O)CSc2nc(NS(=O)(=O)c3ccc(C)cc3)cc(=O)[nH]2)cc1  13.4%
65. CC[C@H](NC(=O)[C@H](Cc1ccccc1)NC(=O)[C@H]1O[C@@H](n2cnc3c(=O)[nH]c(N)nc32)[C@H](O)[C@@H]1O)c1ccccc1  14.3%
66. Cc1ccc(C(=O)Nc2ccccc2-c2ccccc2)cc1S(=O)(=O)Nc1ccccc1  17.1%
67. CC(=O)c1c(C)[nH]c(C(=O)OCC(=O)Nc2sc3c(c2C#N)CCCC3)c1C  19.6%
68. COc1ccccc1OC(C)C(=O)Nc1ccc(S(=O)(=O)Nc2nccs2)cc1 (stereo not drawn)  19.7%
69. Cc1ccc(OCCCC(=O)Nc2ccc(S(=O)(=O)Nc3cc(C)nc(C)n3)cc2)cc1  24.9%
70. O=C(Nc1ccc(S(=O)(=O)Nc2nccs2)cc1)c1cc(=O)[nH]c2ccccc12  25.9%

In the case of `CN1CCN(S(=O)(=O)c2cccc(C(=O)Nc3sccc3C#N)c2)CC1`, the inhibition is reported as 44.6% (active).
In the case of `Cc1ccc(OCCC(=O)Nc2ccc(S(=O)(=O)Nc3nccs3)cc2)cc1`, the inhibition is reported as 36.9% (active).
For `O=C(Nc1ccc(S(=O)(=O)Nc2nccs2)cc1)c1cccc(S(=O)(=O)N2CCOCC2)c1`, the inhibition was 34.7% (active).
With `O=C(CCc1ccccc1Cl)Nc1ccc(S(=O)(=O)Nc2nccs2)cc1` the inhibition was 44% (active).
In the case of `O=C(Nc1ccc(S(=O)(=O)Nc2nccs2)cc1)c1cc(-c2ccncc2)nc2ccccc12`, the inhibition is reported as 47.9% (active).
For `COC(=O)c1ccc(COc2ccc(/C=C/C(=O)c3ccc(OC)c(CSCC(=O)O)c3)cc2OC)cc1`, the inhibition was 43.7% (active).
For `COc1ccc(C(=O)/C=C/c2ccc(-c3ccccc3)cc2)cc1CSCC(=O)O`, the inhibition was 63.2% (active).
With `CCOC(=O)c1c(NC(=O)C2CC=CCC2C(=O)O)sc(C)c1CC` (stereo not drawn) the inhibition was 34.6% (active).
In the case of `COc1ccc(NS(=O)(=O)c2cc(C(=O)Nc3ccccc3C(=O)O)ccc2C)cc1`, the inhibition is reported as 74.6% (active).
For `COc1cc(OC)c(S(=O)(=O)Nc2ccccc2C(=O)O)cc1S(=O)(=O)Nc1ccccc1C(=O)O`, the inhibition was 63.4% (active).
In the case of `COc1ccc(NS(=O)(=O)c2cc(NC(=O)CC(=O)c3ccc([N+](=O)[O-])cc3)ccc2C)cc1`, the inhibition is reported as 42.4% (active).
With `O=C(O)c1ccc2c(c1)C(=O)N(c1ccc(/C=C/C(=O)c3ccccc3)cc1)C2=O` the inhibition was 46.3% (active).
In the case of `CC1(C(=O)NS(=O)(=O)c2ccc(C#N)cc2)CCN1C(=O)c1ccc(C2CCCCC2)cc1` (stereo not drawn), the inhibition is reported as 46.9% (active).
In the case of `Cc1ccc(NC(=O)CSc2nc(CSc3ccc(C)cc3)cc(=O)[nH]2)cc1`, the inhibition is reported as 45.1% (active).
In the case of `O=C(N/N=C/c1cc(Cl)cc([N+](=O)[O-])c1O)C(O)(c1ccccc1)c1ccccc1`, the inhibition is reported as 75.8% (active).
With `N#CCC(=O)Nc1ccc(C(=O)OCC(=O)Nc2sc3c(c2C#N)CCCC3)cc1` the inhibition was 37.6% (active).
With `COc1ccc(C(=O)Nc2cccc(/C=C(/CCC(=O)O)c3nc4ccccc4s3)c2)cc1` the inhibition was 71.7% (active).
For `O=C(O)CC/C(=C\c1cc2c(cc1Br)OCO2)c1nc2ccccc2s1`, the inhibition was 38.8% (active).

Reference: PubChem BioAssay AID651821 (The Scripps Research Institute Molecular Screening Center, 2012)
